Source: PubChem (several laboratories)
EP2 antag – inhibitors of human EP2 prostaglandin E2 receptor; P43116; C6 glioma cells expressing human EP2, cAMP TR-FRET; cells stimulated with saturating PGE2; inhibition, % at 25 µM; hit rate 0.52% among 260,000;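 active = percent inhibition above 40 after rounding to a whole number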;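 note: rat C6 glioma host cells with rolipram phosphodiesterase inhibitor present; the protocol text gives 20 µM as final concentration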
Target sequence (P43116 whole entry, looked up): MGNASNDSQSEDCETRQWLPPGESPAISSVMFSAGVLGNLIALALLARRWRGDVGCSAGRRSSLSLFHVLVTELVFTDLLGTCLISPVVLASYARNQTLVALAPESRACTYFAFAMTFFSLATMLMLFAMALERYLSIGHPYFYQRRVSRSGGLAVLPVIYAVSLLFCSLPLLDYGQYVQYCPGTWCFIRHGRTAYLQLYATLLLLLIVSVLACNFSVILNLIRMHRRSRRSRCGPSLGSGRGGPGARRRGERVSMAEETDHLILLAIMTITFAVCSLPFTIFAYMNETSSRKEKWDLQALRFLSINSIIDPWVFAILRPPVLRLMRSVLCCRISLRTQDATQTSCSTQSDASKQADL
EP2 mod – EP2 receptor (human) modulation; hit rate 0.83% among 260,000; P43116; EP2-expressing cells, cAMP HTRF FRET, PGE2 co-stimulation; AID 940; induction, % at 25 µM;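 active = compounds whose cAMP rise, as percent of the full-agonist control response, exceeds 60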;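 note: rat C6 glioma line stably carrying human EP2 under a CMV promoter; the protocol text gives 20 µM as final concentration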
Calpain2 inh – calpain II (pig) inhibition; hit rate 0.37% among 220,000; inhibition, % at 16 µM; purified calpain II, fluorogenic peptide substrate, 30 min;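 active = inhibition above about 50%, limit read from the data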
HMGR II inh – inhibitors of class II HMG-CoA reductase from Enterococcus faecalis; purified E. faecalis HMGR, NADPH absorbance 340 nm kinetic; inhibition, % at 10 µM; hit rate 0.41% among 190,000;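 active = inhibition above a set limit, the median over all tested compounds plus 3 SD, cut at about 9.5% in these data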;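 note: enzyme runs in reverse so mevalonate oxidation gives rising NADPH absorbance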
Furin inh – blocks human furin protease activity; hit rate 0.061% among 220,000; purified furin, fluorogenic substrate cleavage; inhibition, % at 20 µM or 30 µM; in the data active = inhibition above about 25%
Hits are given with their value; n = inactive; x = no result shown. Rows were chosen to be rich in hits. Some 1.9% of all compounds tested hit in one or more screens of this group.

SMILES | EP2 antag | EP2 mod | Calpain2 inh | HMGR II inh | Furin inh
COCCn1c2ccccc2n2c(=O)n(CC(=O)NC34CC5CC(CC(C5)C3)C4)nc12 | n | n | x | x | x
Cc1nn(CC(=O)Nc2ccccc2-c2ccccc2)c(=O)c2cc3sccc3n12 | x | n | x | x | x
O=C(NC1CCCCC1)C(c1ccc(Cl)cc1)N(Cc1ccc2c(c1)OCO2)C(=O)c1ccco1 (stereo not drawn) | n | n | x | x | x
CCOc1ccc2ccccc2c1CNCCN1CCOCC1 | n | n | n | 10 | n
O=C(O)C(O)Cc1c[nH]c2ccccc12 (stereo not drawn) | n | n | n | n | n
COc1ccc(OC)c(N(CC(=O)N2CCN(c3ccccc3F)CC2)S(C)(=O)=O)c1 | n | n | x | x | x
O=C(COc1cccc(NC(=O)c2ccccc2)c1)c1ccccc1 | n | n | n | n | n
COc1ccc(OC)c(-c2csc(NC(=O)C3COc4ccccc4O3)n2)c1 (stereo not drawn) | n | n | n | n | n
CCN1C(=O)/C(=C\N(C)C)c2ccccc21 | n | n | n | 10.9 | n
CC(=O)N(C1=C(Cl)C(=O)c2ccccc2C1=O)C1CCCCC1 | 124 | n | n | x | n
CC1(C)Cc2c(sc3c2c(=N)n(Cc2ccco2)c(=O)n3Cc2ccccc2)CO1 | n | n | n | n | n
O=C(Nc1ccc2c(c1)C(=O)N(CC1CCCO1)C2=O)c1ccccc1Br (stereo not drawn) | n | n | n | 12 | n
CC(NC(=O)CCCCCN1C(=O)c2ccccc2C1=O)c1ccc2c(c1)CCCC2 (stereo not drawn) | n | n | 57.2 | n | n
CCOc1ccc2c(ccc(/C=C/c3cc(C)c4cccnc4c3O)[n+]2C)c1 | 51.8 | n | x | x | x
Cc1cc(C)cc(-n2c3nc4ccccc4nc3c3c(=O)n(Cc4ccco4)cnc32)c1 | n | n | n | 17.2 | n
O=C(Nc1ccc(Oc2ccccc2)cc1)c1ccc(Cn2c(=O)[nH]c3ccsc3c2=O)cc1 | n | n | n | 20 | n
CS(=O)(=O)c1cncnc1C1CCCN(CC(=O)NCc2ccco2)C1 (stereo not drawn) | x | n | x | x | x
O=C1CCC(=O)N1CC(=O)N(c1ccccc1)c1ccccc1 | n | n | n | n | n
CC(=O)N1c2ccccc2C2(O)N=C(C)SC12 (stereo not drawn) | 42 | n | n | n | n
Cc1ccc(NC(=O)c2cccc(C(=O)OC(C)C)n2)c(Br)c1 | n | 62 | n | n | n
CCOC(=O)c1ccc(NC(=O)CSc2nnc(-c3ccoc3C)n2C)cc1 | n | n | x | x | x
O=C(NC1CCN(CC(=O)N2c3ccccc3Sc3ccc(Cl)cc32)CC1)C1CC1 | n | n | x | x | x
c1cnc2c(OCc3nc4ccccc4[nH]3)cccc2c1 | n | n | 56 | n | n
CCCNC(=O)CN1C(=O)NC(CCc2ccccc2)C1=O (stereo not drawn) | n | n | n | 12 | n
C[N+](C)(C)CCCSc1nc2ccccc2[nH]1 | 42 | n | x | x | x
SMILES | EP2 antag | EP2 mod | Calpain2 inh | HMGR II inh | Furin inh
O=C(Cn1c(=O)sc2ccccc21)Nc1ccc(S(=O)(=O)N2CCCC2)cc1 | n | n | 54.0 | n | n
COc1cc(/C=C/C(=O)O)cc(Br)c1O | n | n | n | x | n
CN(C[C@@H](Cc1cccc2ccccc12)N(C[C@H](Cc1ccccc1)N(CCc1ccccc1)N=O)N=O)N=O | n | n | n | 12.4 | n
O=C(NCCc1ccccc1)[C@H]1C=CCN1C(=O)c1ccccc1F | x | n | x | x | x
C=CCn1c(SC(C)C(=O)Nc2ccccc2C)nnc1-c1ccncc1 (stereo not drawn) | n | n | x | x | x
CC(C)Cn1c(N)c(C(=O)COC(=O)/C=C/c2cccs2)c(=O)n(C)c1=O | n | n | 53 | x | n
Cc1cc(NC(=O)c2cccs2)ccc1NC(=O)CSc1nnc(-c2cccs2)n1C | n | n | x | x | x
CN1CCN(Cc2c(C#N)c3ccccc3n2C)CC1 | n | n | n | n | n
Clc1ccc(C2=NN(c3ccccc3)C(c3ccco3)C2)cc1 (stereo not drawn) | n | n | n | x | n
CC(C)(C)n1nc(-c2ccc(Cl)cc2)c2c(N)ncnc21 | n | n | n | n | n
COc1ccc(N2CC(O)=C(c3nc(-c4ccc(Br)cc4)cs3)C2=N)cc1 | 48 | n | n | n | n
O=S(=O)(O)[C@@H](CO)c1ccccc1 (tested in a mixture with another compound) | 49.0 | n | x | x | x
Cc1cc(N2CCOCC2)ccc1/C=C\[N+](=O)[O-] | 56.7 | n | n | n | n
COCCn1c(SCCOc2ccccc2)nc2ccccc2c1=O | n | 64 | n | n | n
Cc1cc(-c2[nH]nc3c2C(c2ccc(C(F)(F)F)cc2)C(C#N)=C(N)O3)c(C)s1 (stereo not drawn) | n | 60.8 | x | x | x
